What all share (details): Compound concentration 20.0 uM
In assay [1] the target is Tyrosine-protein kinase ABL1 (Homo sapiens) (UniProt P00519).
For assay [2], the target named is Bromodomain-containing protein 4 (Homo sapiens) (UniProt O60885).
The target of assay [3] is Cyclin-dependent kinase 2 (Homo sapiens) (UniProt P24941).
Assay [4] addresses Casein kinase I isoform delta (Homo sapiens) (UniProt P48730).
Assay [5] has as its target Glycogen synthase kinase-3 beta (Homo sapiens) (UniProt P49841).
For assay [6], the target named is Mitogen-activated protein kinase 1 (Homo sapiens) (UniProt P28482).
The target in assay [7] is T1, Aurora kinase A (Homo sapiens) (UniProt O14965).
T1 sequence (whole entry): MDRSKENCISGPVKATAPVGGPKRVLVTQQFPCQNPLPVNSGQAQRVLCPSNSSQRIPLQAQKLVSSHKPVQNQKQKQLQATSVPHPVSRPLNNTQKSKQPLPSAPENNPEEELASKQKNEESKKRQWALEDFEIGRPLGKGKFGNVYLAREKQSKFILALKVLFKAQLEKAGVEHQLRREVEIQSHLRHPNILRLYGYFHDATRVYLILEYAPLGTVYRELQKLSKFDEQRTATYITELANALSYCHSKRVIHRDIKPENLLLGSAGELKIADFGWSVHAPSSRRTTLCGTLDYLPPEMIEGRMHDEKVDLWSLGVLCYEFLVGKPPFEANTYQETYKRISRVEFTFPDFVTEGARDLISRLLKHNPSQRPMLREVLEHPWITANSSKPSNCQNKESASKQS

Assay [8] has as its target T2, Transcription intermediary factor 1-alpha (Homo sapiens) (UniProt O15164).
T2 sequence (whole entry): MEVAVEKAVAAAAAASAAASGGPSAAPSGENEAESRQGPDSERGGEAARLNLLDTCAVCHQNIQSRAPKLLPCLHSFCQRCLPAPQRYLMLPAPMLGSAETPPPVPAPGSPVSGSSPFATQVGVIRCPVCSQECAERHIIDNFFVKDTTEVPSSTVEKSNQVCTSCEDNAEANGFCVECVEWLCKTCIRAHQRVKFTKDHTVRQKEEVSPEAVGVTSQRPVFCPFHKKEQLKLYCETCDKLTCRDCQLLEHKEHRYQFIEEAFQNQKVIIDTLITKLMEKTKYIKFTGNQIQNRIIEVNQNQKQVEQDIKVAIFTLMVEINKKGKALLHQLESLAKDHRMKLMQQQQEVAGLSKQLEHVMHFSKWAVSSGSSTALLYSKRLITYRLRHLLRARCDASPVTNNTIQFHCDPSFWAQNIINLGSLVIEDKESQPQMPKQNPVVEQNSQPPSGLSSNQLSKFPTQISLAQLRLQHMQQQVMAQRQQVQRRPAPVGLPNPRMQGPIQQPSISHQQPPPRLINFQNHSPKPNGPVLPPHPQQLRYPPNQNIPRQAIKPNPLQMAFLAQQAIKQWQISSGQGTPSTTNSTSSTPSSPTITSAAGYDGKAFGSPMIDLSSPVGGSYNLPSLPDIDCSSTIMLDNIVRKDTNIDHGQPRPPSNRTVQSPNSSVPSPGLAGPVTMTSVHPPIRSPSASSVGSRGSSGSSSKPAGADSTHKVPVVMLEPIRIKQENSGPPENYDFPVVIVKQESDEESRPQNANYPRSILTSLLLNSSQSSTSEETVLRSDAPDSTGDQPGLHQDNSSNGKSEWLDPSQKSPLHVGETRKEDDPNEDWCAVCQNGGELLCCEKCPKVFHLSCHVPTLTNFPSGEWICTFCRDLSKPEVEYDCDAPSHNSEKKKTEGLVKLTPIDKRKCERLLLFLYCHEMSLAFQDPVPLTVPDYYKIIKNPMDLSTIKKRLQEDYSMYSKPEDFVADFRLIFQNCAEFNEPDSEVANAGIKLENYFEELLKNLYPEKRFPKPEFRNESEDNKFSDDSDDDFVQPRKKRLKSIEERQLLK

Non-standard residues stand in square brackets, D forms with d. Residues, ends and D or L forms follow the SMILES beside them. Nle = CCCC[C@H](N)C(=O)O

Glycogen synthase kinase-3 beta (Homo sapiens), sequence (P49841 whole entry, looked up): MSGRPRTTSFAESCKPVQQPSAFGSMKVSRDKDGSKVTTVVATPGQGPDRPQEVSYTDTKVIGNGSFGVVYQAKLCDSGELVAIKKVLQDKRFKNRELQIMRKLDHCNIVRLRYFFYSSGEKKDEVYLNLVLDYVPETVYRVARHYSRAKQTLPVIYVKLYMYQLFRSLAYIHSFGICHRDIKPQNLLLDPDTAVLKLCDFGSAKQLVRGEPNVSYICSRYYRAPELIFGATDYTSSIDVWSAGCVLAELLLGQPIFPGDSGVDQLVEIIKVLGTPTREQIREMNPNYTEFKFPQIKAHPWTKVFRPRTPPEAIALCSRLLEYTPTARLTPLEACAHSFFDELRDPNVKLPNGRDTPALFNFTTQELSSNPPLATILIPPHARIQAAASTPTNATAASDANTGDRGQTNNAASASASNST
Tyrosine-protein kinase ABL1 (Homo sapiens), sequence (P00519 whole entry): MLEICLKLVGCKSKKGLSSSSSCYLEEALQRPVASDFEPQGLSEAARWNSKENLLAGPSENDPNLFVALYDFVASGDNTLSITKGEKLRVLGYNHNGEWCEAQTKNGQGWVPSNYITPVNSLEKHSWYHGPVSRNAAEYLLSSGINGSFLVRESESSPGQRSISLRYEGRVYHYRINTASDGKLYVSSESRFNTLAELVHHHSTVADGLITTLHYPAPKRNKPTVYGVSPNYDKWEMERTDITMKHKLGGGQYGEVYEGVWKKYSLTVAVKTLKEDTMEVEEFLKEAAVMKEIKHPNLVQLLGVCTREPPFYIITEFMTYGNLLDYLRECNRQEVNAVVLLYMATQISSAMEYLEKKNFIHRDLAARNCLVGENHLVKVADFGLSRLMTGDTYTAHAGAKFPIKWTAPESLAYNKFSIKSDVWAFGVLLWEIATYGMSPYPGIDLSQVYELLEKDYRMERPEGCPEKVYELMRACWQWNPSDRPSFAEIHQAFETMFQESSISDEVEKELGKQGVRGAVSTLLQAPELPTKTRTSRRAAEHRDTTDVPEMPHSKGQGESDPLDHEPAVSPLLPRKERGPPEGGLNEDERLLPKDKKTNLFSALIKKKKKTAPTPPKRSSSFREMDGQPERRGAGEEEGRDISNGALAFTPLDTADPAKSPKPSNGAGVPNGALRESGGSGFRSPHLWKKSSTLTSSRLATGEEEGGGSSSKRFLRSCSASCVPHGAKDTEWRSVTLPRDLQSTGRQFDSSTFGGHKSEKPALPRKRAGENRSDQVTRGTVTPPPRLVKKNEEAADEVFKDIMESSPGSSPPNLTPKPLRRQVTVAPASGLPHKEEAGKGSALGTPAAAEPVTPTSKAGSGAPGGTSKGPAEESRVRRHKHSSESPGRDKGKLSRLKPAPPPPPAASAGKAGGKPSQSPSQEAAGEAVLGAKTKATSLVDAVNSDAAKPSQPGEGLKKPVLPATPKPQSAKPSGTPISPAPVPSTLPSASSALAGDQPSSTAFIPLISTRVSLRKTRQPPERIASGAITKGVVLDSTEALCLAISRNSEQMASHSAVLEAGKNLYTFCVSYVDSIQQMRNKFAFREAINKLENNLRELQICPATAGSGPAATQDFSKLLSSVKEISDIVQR
Mitogen-activated protein kinase 1 (Homo sapiens), sequence (P28482 whole entry): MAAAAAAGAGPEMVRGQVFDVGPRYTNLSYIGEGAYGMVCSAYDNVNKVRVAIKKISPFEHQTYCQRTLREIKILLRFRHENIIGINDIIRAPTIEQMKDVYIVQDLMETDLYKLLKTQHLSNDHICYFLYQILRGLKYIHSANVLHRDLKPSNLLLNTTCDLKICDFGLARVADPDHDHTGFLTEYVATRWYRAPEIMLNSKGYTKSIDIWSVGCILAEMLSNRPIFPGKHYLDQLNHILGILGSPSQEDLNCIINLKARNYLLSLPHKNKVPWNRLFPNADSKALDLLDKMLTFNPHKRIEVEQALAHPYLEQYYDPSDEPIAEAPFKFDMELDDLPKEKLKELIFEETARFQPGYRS
Casein kinase I isoform delta (Homo sapiens), sequence (P48730 whole entry, looked up, canonical isoform): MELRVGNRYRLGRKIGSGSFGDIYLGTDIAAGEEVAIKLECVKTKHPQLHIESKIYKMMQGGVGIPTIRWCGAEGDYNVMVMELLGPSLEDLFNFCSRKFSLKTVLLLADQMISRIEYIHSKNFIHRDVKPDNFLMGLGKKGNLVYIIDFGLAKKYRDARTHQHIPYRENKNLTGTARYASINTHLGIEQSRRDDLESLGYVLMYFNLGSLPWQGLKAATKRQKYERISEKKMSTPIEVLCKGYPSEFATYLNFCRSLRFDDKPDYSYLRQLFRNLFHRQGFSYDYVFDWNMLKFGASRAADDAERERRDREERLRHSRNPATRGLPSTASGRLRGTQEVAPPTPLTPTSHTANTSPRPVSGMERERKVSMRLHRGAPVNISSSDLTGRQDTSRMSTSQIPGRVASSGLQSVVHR

The term ΔTm denotes the shift of the melting midpoint relative to a reference. `CC(C)(C)C1CCN(C(=O)n2ncc(C(O)(c3ccccc3)c3ccccc3)n2)CC1`: the ΔTm is -2.72 °C in assay [1]; -5.41 °C in assay [2]; -2.83 °C in assay [3]; 0.67 °C in assay [4]; -5.44 °C in assay [5]; 0.52 °C in assay [6]. The ΔTm in assay [7] was -4.85 °C; in assay [8], -0.34 °C.

`Cc1cc(Cl)cc(-c2c3sc(CN4C(=O)C5C(C4=O)C5(C)C)cc3nn2C)c1OC1CCNCC1` (stereo unspecified): the thermal shift (ΔTm) in assay [1] was 0.34 °C; in assay [2] it was -5.5 °C; in assay [3], 0.13 °C; in assay [4], -0.45 °C; in assay [5], -0.24 °C; in assay [6], -0.05 °C. The results for the ΔTm in assay [7] and in assay [8] were -2.64 °C and -1.23 °C, respectively.

Regarding `CC(C)(C)NS(=O)(=O)c1cccc2c(NC(=O)[C@H](Cc3ccccc3)NC(=O)C3CCCCC3)cccc12`, the shift in melting temperature (ΔTm) is 0.13 °C in assay [1]; 1.07 °C in assay [2]; 0.3 °C in assay [3]; -1.46 °C in assay [4]; -0.2 °C in assay [5]; -10.5 °C in assay [6]. For the same compound, the ΔTm in assay [7] was -2.29 °C; in assay [8], 2.01 °C.

Turning to `COC(=O)[C@H]1[C@H]2C[C@@H]3c4[nH]c5cc(OC)ccc5c4CCN3C[C@H]2C[C@@H](OC(=O)c2cc(OC)c(OC)c(OC)c2)[C@@H]1OC`, the thermal shift (ΔTm) in assay [1] is 0.21 °C; in assay [2] it was -0.12 °C; in assay [3], 0.11 °C; in assay [4], -0.26 °C; in assay [5], -0.54 °C; in assay [6], 0.12 °C. The ΔTm in assay [7] was -0.63 °C; in assay [8] it was -0.4 °C.

As for `CC(C)C[C@@H](C=O)NC(=O)[C@@H](NS(=O)(=O)c1ccc(F)cc1)C(C)C`, the ΔTm was -0.01 °C in assay [1]; -1.83 °C in assay [2]; -0.11 °C in assay [3]; 0.22 °C in assay [4]; -0.13 °C in assay [5]; 0.01 °C in assay [6]. Further, the results for the ΔTm in assay [7] and in assay [8] were -1.2 °C and -1.15 °C, respectively.

As for `CC(=O)NCC(=O)N1CCC[C@@H]1B(O)O`, the ΔTm was 0.26 °C in assay [1]; -0.72 °C in assay [2]; 1.18 °C in assay [3]; -0.18 °C in assay [4]; -0.78 °C in assay [5]; 0.14 °C in assay [6]. For the same compound, the ΔTm is -1.86 °C in assay [7] and 0.93 °C in assay [8].

Consider `O=C1/C(=N/Nc2ccc(S(=O)(=O)O)cc2)C(c2ccc([N+](=O)[O-])cc2)=NN1c1ccccc1`, for which the ΔTm in assay [1] was 1.16 °C; in assay [2], -0.38 °C; in assay [3], -0.28 °C; in assay [4], 0.56 °C; in assay [5], -2.61 °C; in assay [6], 0 °C. Further, the shift in melting temperature (ΔTm) in assay [7] is -0.73 °C; in assay [8] it was -0.32 °C.

Consider `CN(CCCN1c2ccccc2CCc2ccccc21)CC(=O)c1ccc(Cl)cc1`, for which the shift in melting temperature (ΔTm) in assay [1] was -0.37 °C; in assay [2] it was -0.08 °C; in assay [3], 0.04 °C; in assay [4], -0.19 °C; in assay [5], -0.11 °C; in assay [6], 0.76 °C. In addition, the values for the ΔTm in assay [7] and in assay [8] were -1.35 °C and 0.15 °C, respectively.

For `O=C(CN1CCN(C(=O)c2ccco2)CC1)Nc1cc(C(F)(F)F)ccc1Cl`, the ΔTm is 0.19 °C in assay [1]; 2.01 °C in assay [2]; 0.06 °C in assay [3]; -0.11 °C in assay [4]; -0.95 °C in assay [5]; 0.07 °C in assay [6]. Further, the ΔTm in assay [7] is -1.45 °C; in assay [8], 0.51 °C.

As to `CCCSc1nc(N[C@@H]2C[C@H]2c2ccc(F)c(F)c2)c2nnn([C@@H]3C[C@H](OCCO)[C@@H](O)[C@H]3O)c2n1`, the ΔTm was 0.97 °C in assay [1]; -3.15 °C in assay [2]; -0.32 °C in assay [3]; -0.02 °C in assay [4]; -1.82 °C in assay [5]; 0.5 °C in assay [6]. Besides, the ΔTm is -2.27 °C in assay [7] and 0.03 °C in assay [8].

Regarding `O=C(c1cc(Cl)c(O)c(Cl)c1)N1CS(=O)(=O)c2ccccc21`, the ΔTm was 0.71 °C in assay [1]; -0.92 °C in assay [2]; 0.15 °C in assay [3]; -0.26 °C in assay [4]; 0.51 °C in assay [5]; 0.24 °C in assay [6]. Moreover, the ΔTm in assay [7] is -2.22 °C; in assay [8] it was -0.84 °C.

In the case of `CC/C(=C(/c1ccc(/C=C/C(=O)O)cc1)c1ccc2[nH]ncc2c1)c1ccc(F)cc1Cl`, the ΔTm in assay [1] is -5.16 °C; in assay [2], -0.16 °C; in assay [3], -3.66 °C; in assay [4], -4.37 °C; in assay [5], 3.37 °C; in assay [6], 0 °C. For the same compound, the thermal shift (ΔTm) in assay [7] came to 1.69 °C; in assay [8], 0 °C.

Turning to `COC(=O)c1ccc(CN2CCC(O)(Cn3cnc4c(-c5ccc(CN)cc5)n(C)nc4c3=O)CC2)c(Cl)c1`, the ΔTm is 0.48 °C in assay [1]; -3.34 °C in assay [2]; -0.1 °C in assay [3]; -0.28 °C in assay [4]; -0.1 °C in assay [5]; 0.15 °C in assay [6]. Further, the ΔTm is -1.56 °C in assay [7] and 2.14 °C in assay [8].

Consider `O=c1[nH]c(CS[C@H]2CC[C@H](O)CC2)nc2cc(OCC3CC3)cc(F)c12`, for which the ΔTm in assay [1] is 0.58 °C; in assay [2], -1.62 °C; in assay [3], -0.32 °C; in assay [4] it was -5.43 °C; in assay [5] it was 0 °C; in assay [6], 0.1 °C. The thermal shift (ΔTm) is -0.76 °C in assay [7] and -0.56 °C in assay [8].

`CNC(=O)Cn1cc(-c2ccc3c(c2)[C@H](F)C[C@]32NC(=O)N(CC(=O)N(Cc3ccc(F)cc3)[C@@H](C)C(F)(F)F)C2=O)cn1`: the shift in melting temperature (ΔTm) is 0.95 °C in assay [1]; -4.22 °C in assay [2]; 1.31 °C in assay [3]; 0.73 °C in assay [4]; 1.28 °C in assay [5]; -6.46 °C in assay [6]. Further, the ΔTm in assay [7] is -1.03 °C; in assay [8] it was -1.4 °C.

As to `CCCC[C@@H](C=O)NC(=O)[C@H](CC(C)C)NC(=O)[C@H](CC(C)C)NC(C)=O` (Ac-Leu-Leu-[Nle]-aldehyde), the thermal shift (ΔTm) is 0.18 °C in assay [1]; -2.71 °C in assay [2]; 0.09 °C in assay [3]; 0.12 °C in assay [4]; -0.45 °C in assay [5]; 0.06 °C in assay [6]. Moreover, the ΔTm in assay [7] was -1.13 °C; in assay [8] it was -1.21 °C.

With `CS(=O)(=O)c1ccc(-c2nnc(C=Cc3nnc(-c4ccc(C#N)cc4)o3)n2-c2ccccc2Cl)nc1`, the ΔTm in assay [1] was 0.4 °C; in assay [2], -3.09 °C; in assay [3] it was 0.99 °C; in assay [4] it was -0.25 °C; in assay [5], -0.77 °C; in assay [6], -0.27 °C. Moreover, the ΔTm was -1.63 °C in assay [7] and 0.34 °C in assay [8].

`CCC(CC)N(CCN(C)C(=O)CCC(=O)O)Cc1cccc(C(=O)Nc2sc3c(c2C(=O)c2cnn(-c4ccc(Cl)c(C(F)(F)F)c4)c2)CCC(C)(C)C3)c1`: the ΔTm was -0.27 °C in assay [1]; 1.72 °C in assay [2]; -0.99 °C in assay [3]; -8.05 °C in assay [4]; -4.31 °C in assay [5]; -1.59 °C in assay [6]. For the same compound, the ΔTm in assay [7] was -8.72 °C; in assay [8], 1.42 °C.

Take `CCc1c(C#N)c(S[C@@H](C(N)=O)c2ccccc2)nc(N(C)C)c1C#N`: the ΔTm was 0.6 °C in assay [1]; -2.37 °C in assay [2]; 0.24 °C in assay [3]; -0.69 °C in assay [4]; 0.35 °C in assay [5]; 0.45 °C in assay [6]. Moreover, the ΔTm was -2.54 °C in assay [7] and 0.58 °C in assay [8].

Consider `Nc1nc(C(F)(F)F)nc2c1nnn2C[C@H]1CN(Cc2nccs2)CCO1`, for which the ΔTm in assay [1] was 0.2 °C; in assay [2] it was -2.15 °C; in assay [3], 0.32 °C; in assay [4], -0.15 °C; in assay [5] it was -0.98 °C; in assay [6], 0.32 °C. Besides, the ΔTm is -1.21 °C in assay [7] and 0.71 °C in assay [8].

Take `Cc1[nH]c2c(N3CCCCC3)c(-c3ccccc3)nn2c(=O)c1-c1ccc(O)cc1`: the ΔTm was -0.07 °C in assay [1]; 0.61 °C in assay [2]; 0.64 °C in assay [3]; -0.07 °C in assay [4]; -1.39 °C in assay [5]; 0.65 °C in assay [6]. The ΔTm in assay [7] is -0.41 °C; in assay [8], -0.15 °C.

Regarding `O=C(O)Cn1nnc(-c2ccc(CN(CCCCOc3ccc(CN4CCCC4)cc3)CCc3ccccc3)cc2)n1`, the ΔTm is 0.12 °C in assay [1]; -3.23 °C in assay [2]; -1.15 °C in assay [3]; 0.14 °C in assay [4]; -0.71 °C in assay [5]; -0.45 °C in assay [6]. In addition, the ΔTm was -2.88 °C in assay [7] and -1.13 °C in assay [8].
